# Reference: PubChem BioAssay (EPA / NIEHS)
# Calls of active or inactive are those of the source. How the source made its calls: active means hit-call score of the fitted dose curve at least 0.9, where 1 is the maximum; inactive means score below 0.9.
# What was measured:
# [1] = ATG_CRE_CIS: Attagene CIS-FACTORIAL HepG2 Assay for human cAMP Responsive Element (CRE) binding protein 3 (AID 2282926); conditions: HepG2 CRE cis-reporter, Attagene multiplexed mRNA; actives raise or lower the signal
# How it was run: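 Assay format: transient reporter transfection of HepG2, 24 h treatment, total RNA isolation with DNase I step. Reporter abundance read by fluorescence after PCR and capillary separation; DMSO-normalised gain or loss fitting.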
# [2] = target: CCAAT/enhancer-binding protein beta (Homo sapiens) (UniProt P17676); experiment: ATG_C_EBP_CIS: Attagene CIS-FACTORIAL HepG2 Assay for human CCAAT/Enhancer Binding Protein (C/EBP) beta (AID 2282927); conditions: HepG2 Attagene cis-factorial transcription factor reporter; actives raise or lower the signal
# Chain of CCAAT/enhancer-binding protein beta (Homo sapiens) (P17676 whole entry, looked up): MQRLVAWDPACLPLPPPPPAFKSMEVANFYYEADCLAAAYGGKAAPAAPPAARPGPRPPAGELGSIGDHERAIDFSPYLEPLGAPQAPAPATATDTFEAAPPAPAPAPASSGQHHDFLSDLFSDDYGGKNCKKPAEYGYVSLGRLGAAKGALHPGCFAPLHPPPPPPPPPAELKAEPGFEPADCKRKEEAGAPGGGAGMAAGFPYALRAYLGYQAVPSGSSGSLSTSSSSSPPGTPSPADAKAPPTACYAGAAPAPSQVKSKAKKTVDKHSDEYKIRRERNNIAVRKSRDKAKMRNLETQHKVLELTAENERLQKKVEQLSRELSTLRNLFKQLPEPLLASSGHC
# How it was run: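 Transiently transfected HepG2 (MRTU library, endogenous TF-driven promoters); 24 h dosing; total RNA → oligo(dT) RT → PCR → 6-FAM primer extension → HpaI digest → CE; fit bidirectionally vs DMSO.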
# [3] = ATG_CMV_CIS: Attagene CIS-FACTORIAL HepG2 Assay for human CMV (Internal Marker) (AID 2282928); conditions: HepG2 CMV promoter reporter, transcription factor profiling; actives raise or lower the signal;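 further: endpoint acts as a background internal control marker rather than a target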
# How it was run: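 Fluorescence intensity of RT-PCR-derived reporter fragments, resolved by capillary electrophoresis, gives the signal. HepG2 liver cells bearing transfected cis-element reporters were treated 24 h; activity in either direction was fit relative to DMSO-treated controls.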
# [4] = ATG_DR4_LXR_CIS: Attagene CIS-FACTORIAL HepG2 Assay for human Liver X Receptor (LXR), DR4 submotif (AID 2282929); conditions: HepG2 Attagene DR4 cis-reporter, mRNA transcription; actives raise or lower the signal
# How it was run: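 The endpoint is DR4-element-driven reporter transcripts after 24 h chemical exposure of transfected HepG2 cells. These were measured via RT-PCR and capillary electrophoresis, and gain or loss of signal was fitted relative to DMSO controls.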
# [5] = target: Aryl hydrocarbon receptor (Homo sapiens) (UniProt P35869); experiment: ATG_Ahr_CIS: Attagene CIS-FACTORIAL HepG2 Assay for human Aryl Hydrocarbon Receptor (Ahr) (AID 2282930); conditions: HepG2 AhR cis-factorial reporter transcription; actives raise or lower the signal
# Chain of Aryl hydrocarbon receptor (Homo sapiens) (P35869 whole entry, looked up): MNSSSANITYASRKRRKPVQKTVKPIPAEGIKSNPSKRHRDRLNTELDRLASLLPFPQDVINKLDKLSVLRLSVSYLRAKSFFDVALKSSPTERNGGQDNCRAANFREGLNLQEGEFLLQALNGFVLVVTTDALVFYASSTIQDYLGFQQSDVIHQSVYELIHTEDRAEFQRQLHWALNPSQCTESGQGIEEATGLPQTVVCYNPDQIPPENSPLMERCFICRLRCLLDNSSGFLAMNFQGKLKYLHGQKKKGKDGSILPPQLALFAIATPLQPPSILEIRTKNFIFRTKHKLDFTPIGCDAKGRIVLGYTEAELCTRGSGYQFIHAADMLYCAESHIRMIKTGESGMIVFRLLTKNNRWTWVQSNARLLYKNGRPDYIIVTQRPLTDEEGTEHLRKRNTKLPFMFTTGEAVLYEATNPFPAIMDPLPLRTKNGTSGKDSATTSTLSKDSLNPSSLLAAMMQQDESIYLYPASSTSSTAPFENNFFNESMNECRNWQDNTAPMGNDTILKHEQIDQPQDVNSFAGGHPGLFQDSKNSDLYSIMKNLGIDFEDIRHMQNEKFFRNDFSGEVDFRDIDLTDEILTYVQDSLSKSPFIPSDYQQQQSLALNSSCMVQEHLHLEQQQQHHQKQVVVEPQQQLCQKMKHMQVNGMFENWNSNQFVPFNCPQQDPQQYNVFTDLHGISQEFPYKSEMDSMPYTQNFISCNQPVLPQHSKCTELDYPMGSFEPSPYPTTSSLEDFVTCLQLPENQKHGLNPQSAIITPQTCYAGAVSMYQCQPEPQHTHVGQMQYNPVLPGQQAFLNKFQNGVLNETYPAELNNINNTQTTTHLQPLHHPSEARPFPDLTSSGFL
# How it was run: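 Read-out: reporter mRNA quantified by RT-PCR with fluorescent primer extension and capillary electrophoresis. Human HepG2 liver cells carried transfected cis-promoter reporter units and were exposed to chemical for 24 h; gain or loss fitted relative to DMSO.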
# [6] = ATG_AP_1_CIS: Attagene CIS-FACTORIAL HepG2 Assay for human Activator Protein 1 (AP-1) (AID 2282931); conditions: HepG2 Attagene cis-factorial AP-1 reporter mRNA; actives raise or lower the signal
# How it was run: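 Readout is reporter transcript level from endogenous transcription factor activity, quantified by RT-PCR with fluorescent primer extension and capillary electrophoresis. Transiently transfected HepG2 cells, 24 h exposure. Curves fitted both directions versus DMSO.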
# [7] = ATG_AP_2_CIS: Attagene CIS-FACTORIAL HepG2 Assay for human Activator Protein 2 (AP-2) (AID 2282932); conditions: HepG2 AP-2 cis-reporter, Attagene transcription factor profiling; actives raise or lower the signal
# How it was run: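 Liver-derived HepG2 line, cis-reporter system measuring endogenous factors; 24 h dosing; reporter mRNA detected by fluorescent RT-PCR and capillary electrophoresis.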
# [8] = ATG_BRE_CIS: Attagene CIS-FACTORIAL HepG2 Assay for human Bone Morphogenetic Protein (BMP) Response Element (BRE) (AID 2282933); conditions: HepG2 BMP response element reporter, Attagene transcription factor profiling; actives raise or lower the signal
# How it was run: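 Endogenous transcription factor activity read in transiently transfected HepG2 cells after 24 h chemical exposure. Bidirectional curve fitting against DMSO; readout is reporter transcript level by RT-PCR with capillary electrophoresis of labelled products.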
# [9] = target: Retinoic acid receptor alpha (Homo sapiens) (UniProt P10276); experiment: ATG_DR5_RAR_CIS: Attagene CIS-FACTORIAL HepG2 Assay for human Retinoic Acid Receptor Alpha (RARE), DR5 submotif (AID 2282934); conditions: HepG2 Attagene cis-factorial RARE DR5 reporter, mRNA; actives raise or lower the signal;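 on AC50: reporter responds to endogenous RAR alpha beta and gamma in HepG2 not RARA alone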
# Chain of Retinoic acid receptor alpha (Homo sapiens) (P10276 whole entry, looked up): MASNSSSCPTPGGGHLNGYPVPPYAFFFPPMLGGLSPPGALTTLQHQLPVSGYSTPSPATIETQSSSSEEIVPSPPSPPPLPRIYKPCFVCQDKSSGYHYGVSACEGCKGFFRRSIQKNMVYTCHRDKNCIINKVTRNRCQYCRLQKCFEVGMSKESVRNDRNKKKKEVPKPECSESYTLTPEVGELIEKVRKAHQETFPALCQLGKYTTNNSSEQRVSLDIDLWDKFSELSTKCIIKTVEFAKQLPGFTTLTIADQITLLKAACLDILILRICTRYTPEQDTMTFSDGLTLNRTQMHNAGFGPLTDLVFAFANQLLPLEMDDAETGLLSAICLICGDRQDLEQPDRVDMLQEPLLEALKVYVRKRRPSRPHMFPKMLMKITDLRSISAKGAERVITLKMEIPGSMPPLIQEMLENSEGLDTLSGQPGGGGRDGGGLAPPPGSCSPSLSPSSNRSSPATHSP
# How it was run: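 Read-out: DR5-driven reporter transcript measured by RT-PCR, 6-FAM primer extension, HpaI digest and capillary electrophoresis. Human HepG2 liver cells carry transiently transfected cis-element reporter constructs; dosing lasts 24 h. Gain or loss of signal fitted against DMSO baseline.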
# [10] = target: Transcription factor E2F1 (Homo sapiens) (UniProt Q01094); experiment: ATG_E2F_CIS: Attagene CIS-FACTORIAL HepG2 Assay for human E2F Transcription Factor 1 (AID 2282935); conditions: HepG2 Attagene cis-reporter, E2F reporter RNA transcripts; actives raise or lower the signal
# Chain of Transcription factor E2F1 (Homo sapiens) (Q01094 whole entry, looked up): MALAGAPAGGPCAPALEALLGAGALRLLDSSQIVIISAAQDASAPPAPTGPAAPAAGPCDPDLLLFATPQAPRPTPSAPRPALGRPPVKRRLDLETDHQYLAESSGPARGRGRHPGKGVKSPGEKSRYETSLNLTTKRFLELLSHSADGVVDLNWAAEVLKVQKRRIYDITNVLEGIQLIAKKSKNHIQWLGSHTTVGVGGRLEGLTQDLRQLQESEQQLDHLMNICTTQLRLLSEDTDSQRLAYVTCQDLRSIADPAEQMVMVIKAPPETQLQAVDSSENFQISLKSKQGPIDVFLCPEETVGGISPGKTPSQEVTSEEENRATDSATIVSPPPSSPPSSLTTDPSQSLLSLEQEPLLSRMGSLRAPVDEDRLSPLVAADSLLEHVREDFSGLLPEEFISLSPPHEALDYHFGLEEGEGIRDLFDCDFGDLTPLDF
# How it was run: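 Liver-derived HepG2 cells expressing transfected promoter-driven reporter units received test chemical for 24 hours. Signal gains or losses were fitted bidirectionally against DMSO.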
# [11] = ATG_E_Box_CIS: Attagene CIS-FACTORIAL HepG2 Assay for human Enhancer Box (E-box) (AID 2282936); conditions: HepG2 E-box cis-reporter transcription, actives raise or lower the signal
# How it was run: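 In this cell-based setup, HepG2 cells bearing transfected promoter-driven reporter units were exposed to chemicals for 24 h; reporter transcripts were amplified, 6-FAM-labelled, cut with HpaI and sized by capillary electrophoresis.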
# [12] = ATG_M_61_CIS: Attagene CIS-FACTORIAL HepG2 Assay for M61 Transcription Factor (Internal Marker) (AID 2282937); conditions: HepG2 Attagene CIS-FACTORIAL M61 internal marker reporter; actives raise or lower the signal
# How it was run: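 Readout is reporter mRNA by RT-PCR, fluorescent primer extension and capillary electrophoresis, with gain or loss fitted relative to DMSO. Transfected HepG2 cells carrying endogenous-TF-driven cis reporters were exposed to chemicals for 24 hours.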
# [13] = ATG_EGR_CIS: Attagene CIS-FACTORIAL HepG2 Assay for human Early Growth Response 1 (EGR1) (AID 2282938); conditions: HepG2 Attagene CIS-FACTORIAL EGR reporter mRNA; actives raise or lower the signal
# How it was run: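 After 24 h compound exposure, RNA from reporter-transfected HepG2 cells was reverse-transcribed, PCR-amplified, fluorescently labelled and resolved by capillary electrophoresis. EGR1 reporter transcript changes, up or down, were fitted against DMSO, reflecting endogenous transcription-factor activity.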
# [14] = ATG_M_19_CIS: Attagene CIS-FACTORIAL HepG2 Assay for M19 Transcription Factor (Internal Marker) (AID 2282939); conditions: HepG2 Attagene CIS-FACTORIAL M19 internal marker reporter; actives raise or lower the signal
# How it was run: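 Internal marker readout, fitted in both directions against DMSO, from HepG2 cells carrying transfected cis-element reporter constructs; RT-PCR and capillary electrophoresis of reporter mRNA after 24 h exposure.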
# [15] = ATG_ERE_CIS: Attagene CIS-FACTORIAL HepG2 Assay for Estrogen Response Element (ERE) (AID 2282940); conditions: HepG2 ERE cis-reporter, Attagene RNA transcript; actives raise or lower the signal
# How it was run: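 After 24 h compound treatment, RNA from transfected HepG2 cells was reverse-transcribed, reporter cDNA PCR-amplified, FAM-labelled, HpaI-cut and resolved by capillary electrophoresis. ERE-driven cis reporter transcripts reflect endogenous factors; gain or loss scored against DMSO.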
# [16] = ATG_Ets_CIS: Attagene CIS-FACTORIAL HepG2 Assay for human Erythroblast Transformation Specific (ETS) (AID 2282941); conditions: HepG2 ETS cis-reporter transcription, actives raise or lower the signal
# How it was run: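 Multiplexed reporter transcript profiling: HepG2, 24 h treatment, total RNA to cDNA, PCR, 6-FAM labelling, HpaI cut, capillary electrophoresis. Gain- or loss-of-signal fitted against DMSO.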
# [17] = target: Hepatocyte nuclear factor 3-beta (Homo sapiens) (UniProt Q9Y261); experiment: ATG_FoxA2_CIS: Attagene CIS-FACTORIAL HepG2 Assay for human Forkhead box A2 (FOXA2) (AID 2282942); conditions: HepG2 cis-reporter transcription factor activity, 24 h; actives raise or lower the signal
# Chain of Hepatocyte nuclear factor 3-beta (Homo sapiens) (Q9Y261 whole entry, looked up): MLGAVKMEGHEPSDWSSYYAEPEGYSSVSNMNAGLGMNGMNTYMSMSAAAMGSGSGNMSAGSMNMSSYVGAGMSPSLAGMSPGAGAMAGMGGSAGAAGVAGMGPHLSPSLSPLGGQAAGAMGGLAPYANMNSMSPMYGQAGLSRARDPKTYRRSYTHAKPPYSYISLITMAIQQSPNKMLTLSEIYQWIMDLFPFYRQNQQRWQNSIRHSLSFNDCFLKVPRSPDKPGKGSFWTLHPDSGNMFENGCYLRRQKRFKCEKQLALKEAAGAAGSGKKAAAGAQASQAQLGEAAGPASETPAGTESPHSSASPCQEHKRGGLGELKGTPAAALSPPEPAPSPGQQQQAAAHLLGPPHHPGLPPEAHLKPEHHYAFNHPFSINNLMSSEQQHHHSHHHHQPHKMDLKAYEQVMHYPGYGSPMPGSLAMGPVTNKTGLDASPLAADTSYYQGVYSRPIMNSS
# How it was run: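 Endogenous transcription factor activity is captured via cis-element-driven reporter transcripts in transfected HepG2. Total RNA taken at 24 h post-dosing; labelled RT-PCR products resolved by capillary electrophoresis. Gain or loss fitted versus DMSO.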
# [18] = ATG_FoxO_CIS: Attagene CIS-FACTORIAL HepG2 Assay for human Forkhead box O (FoxO) (AID 2282943); conditions: HepG2 Attagene cis-reporter, FoxO element, mRNA; actives raise or lower the signal
# How it was run: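 Read-out: fluorescence of 6-FAM-labelled reporter cDNA fragments resolved by capillary electrophoresis. Transiently transfected HepG2 cells were dosed for 24 h; activity fitted in both directions relative to DMSO controls.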
# [19] = ATG_GATA_CIS: Attagene CIS-FACTORIAL HepG2 Assay for human GATA Binding Protein (AID 2282944); conditions: HepG2 GATA cis-element reporter, Attagene multiplex mRNA; actives raise or lower the signal
# How it was run: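 Reporter transcripts from a GATA cis-regulated unit, among multiplexed reporters in transfected HepG2 cells, were measured by RT-PCR with capillary electrophoresis after 24 h dosing. Induction or loss scored relative to DMSO.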
# [20] = ATG_GLI_CIS: Attagene CIS-FACTORIAL HepG2 Assay for human Zinc Finger Protein GLI1 (AID 2282945); conditions: HepG2, Attagene cis-factorial reporter mRNA, GLI element; actives raise or lower the signal
# How it was run: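 Transiently transfected HepG2 cells report endogenous transcription factor activity via cis-element-driven reporter units. After 24 h compound exposure, reporter mRNA was measured by RT-PCR with capillary electrophoresis; bidirectional fitting against DMSO baseline.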
smiles,measurement,setting,value
O=S(=O)(O)c1ccc2cc(O)c(S(=O)(=O)O)cc2c1,outcome,[1],inactive
same,outcome,[2],inactive
same,AC50,[3],166 µM (active)
same,AC50,[4],60.8 µM (active)
same,AC50,[5],138 µM (active)
same,outcome,[6],inactive
same,outcome,[7],inactive
same,outcome,[8],inactive
same,outcome,[9],inactive
same,outcome,[10],inactive
same,outcome,[11],inactive
same,outcome,[12],inactive
same,outcome,[13],inactive
same,outcome,[14],inactive
same,outcome,[15],inactive
same,outcome,[16],inactive
same,outcome,[17],inactive
same,outcome,[18],inactive
same,outcome,[19],inactive
same,outcome,[20],inactive
CCOC(=O)c1ccccc1C(=C1C=C(Br)C(=O)C(Br)=C1)c1cc(Br)c(O)c(Br)c1,AC50,[1],25.4 µM (active)
same,AC50,[2],18.8 µM (active)
same,AC50,[3],53.7 µM (active)
same,AC50,[4],21.5 µM (active)
same,AC50,[5],26.2 µM (active)
same,AC50,[6],51.7 µM (active)
same,AC50,[7],49.9 µM (active)
same,AC50,[8],109 µM (active)
same,AC50,[9],21.3 µM (active)
same,outcome,[10],inactive
same,AC50,[11],108 µM (active)
same,outcome,[12],inactive
same,AC50,[13],33.4 µM (active)
same,outcome,[14],inactive
same,outcome,[15],inactive
same,outcome,[16],inactive
same,AC50,[17],43.6 µM (active)
same,AC50,[18],47.6 µM (active)
same,outcome,[19],inactive
same,AC50,[20],37.7 µM (active)
CC(=O)OCc1ccco1,outcome,[1],inactive
same,outcome,[2],inactive
same,outcome,[3],inactive
same,outcome,[4],inactive
same,outcome,[5],inactive
same,outcome,[6],inactive
same,outcome,[7],inactive
same,outcome,[8],inactive
same,outcome,[9],inactive
same,outcome,[10],inactive
same,outcome,[11],inactive
same,outcome,[12],inactive
same,outcome,[13],inactive
same,outcome,[14],inactive
same,outcome,[15],inactive
same,outcome,[16],inactive
same,outcome,[17],inactive
same,outcome,[18],inactive
same,outcome,[19],inactive
same,outcome,[20],inactive
CC1(C)S[C@@H]2[C@H](NC(=O)COc3ccccc3)C(=O)N2[C@H]1C(=O)O,outcome,[1],inactive
same,outcome,[2],inactive
same,outcome,[3],inactive
same,outcome,[4],inactive
same,outcome,[5],inactive
same,outcome,[6],inactive
same,outcome,[7],inactive
same,outcome,[8],inactive
same,outcome,[9],inactive
same,outcome,[10],inactive
same,outcome,[11],inactive
same,outcome,[12],inactive
same,outcome,[13],inactive
same,outcome,[14],inactive
same,outcome,[15],inactive
same,outcome,[16],inactive
same,outcome,[17],inactive
same,outcome,[18],inactive
same,outcome,[19],inactive
same,outcome,[20],inactive
CCOC(=O)CC,outcome,[1],inactive
same,outcome,[2],inactive
same,outcome,[3],inactive
same,outcome,[4],inactive
same,outcome,[5],inactive
same,outcome,[6],inactive
same,outcome,[7],inactive
same,outcome,[8],inactive
same,outcome,[9],inactive
same,outcome,[10],inactive
same,outcome,[11],inactive
same,outcome,[12],inactive
same,outcome,[13],inactive
same,outcome,[14],inactive
same,outcome,[15],inactive
same,outcome,[16],inactive
same,outcome,[17],inactive
same,outcome,[18],inactive
same,outcome,[19],inactive
same,outcome,[20],inactive
COc1ccc([C@@H]2CC(=O)c3c(O)cc(O[C@@H]4O[C@H](CO[C@@H]5O[C@@H](C)[C@H](O)[C@@H](O)[C@H]5O)[C@@H](O)[C@H](O)[C@H]4O)cc3O2)cc1OC,outcome,[1],inactive
same,outcome,[2],inactive
same,outcome,[3],inactive
same,outcome,[4],inactive
same,outcome,[5],inactive
same,outcome,[6],inactive
same,outcome,[7],inactive
same,outcome,[8],inactive
same,outcome,[9],inactive
same,outcome,[10],inactive
same,outcome,[11],inactive
same,outcome,[12],inactive
same,outcome,[13],inactive
same,outcome,[14],inactive
same,outcome,[15],inactive
same,outcome,[16],inactive
same,outcome,[17],inactive
same,outcome,[18],inactive
same,outcome,[19],inactive
same,outcome,[20],inactive
CCN(Cc1cccc(S(=O)(=O)O)c1)c1ccc(C(=C2C=CC(=[N+](CC)Cc3cccc(S(=O)(=O)[O-])c3)C=C2)c2ccccc2)cc1,outcome,[1],inactive
same,outcome,[2],inactive
same,outcome,[3],inactive
same,outcome,[4],inactive
same,AC50,[5],51.2 µM (active)
same,outcome,[6],inactive
same,outcome,[7],inactive
same,outcome,[8],inactive
same,outcome,[9],inactive
same,outcome,[10],inactive
same,outcome,[11],inactive
same,outcome,[12],inactive
same,outcome,[13],inactive
same,outcome,[14],inactive
same,outcome,[15],inactive
same,outcome,[16],inactive
same,outcome,[17],inactive
same,outcome,[18],inactive
same,outcome,[19],inactive
same,outcome,[20],inactive
